Measurements taken from PubChem BioAssay (EPA / NIEHS).
Records with an inconclusive call do not appear. Calls of active or inactive are those of the source. The calls were made as follows, unless noted: active = hit-call score of the fitted dose curve at least 0.9, where 1 is the maximum; inactive = score below 0.9.

Columns and labels:
[1] = ACEA_ER_80hr: ACEA Biosciences xCELLigence Real-Time Cell Analysis on Estrogen Receptor Agonism for Proliferation (AID 2282667; active = hit-call score of the fitted dose curve at least 0.9, where 1 is the maximum); settings: T47D proliferation, impedance (xCELLigence), 80 h
Method in brief: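 Cell-growth kinetics were measured by impedance in T47D cells treated continuously with compound (top 100 uM final, 1:4 steps, 8 points). Activity at 80 h was scored as signal gain over the DMSO baseline.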

[2] = ATG_CRE_CIS: Attagene CIS-FACTORIAL HepG2 Assay for human cAMP Responsive Element (CRE) binding protein 3 (AID 2282926); settings: HepG2 CRE cis-reporter, Attagene multiplexed mRNA; actives raise or lower the signal
Method in brief: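 Cells carrying cis-regulated reporter constructs respond through their own endogenous factors. After 24 h treatment, RNA is reverse-transcribed, amplified, labelled and sized by capillary electrophoresis; up- and down-regulation are both scored against vehicle.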

[3] = biological target: CCAAT/enhancer-binding protein beta (Homo sapiens) (UniProt P17676); assay: ATG_C_EBP_CIS: Attagene CIS-FACTORIAL HepG2 Assay for human CCAAT/Enhancer Binding Protein (C/EBP) beta (AID 2282927); settings: HepG2 Attagene cis-factorial transcription factor reporter; actives raise or lower the signal
Method in brief: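 HepG2, transient MRTU transfection, 24 h treatment. RT-PCR plus CE fluorescence; DMSO negative control, bidirectional fit.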

[4] = ATG_CMV_CIS: Attagene CIS-FACTORIAL HepG2 Assay for human CMV (Internal Marker) (AID 2282928); settings: HepG2 CMV promoter reporter, transcription factor profiling; actives raise or lower the signal;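 also: endpoint acts as a background internal control marker rather than a target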
Method in brief: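 24 h chemical treatment, HepG2 with transient multi-reporter transfection; RNA → oligo(dT) RT → PCR → 6-FAM extension → HpaI digest → CE fluorescence. Bidirectional fit, DMSO negative control.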

[5] = ATG_DR4_LXR_CIS: Attagene CIS-FACTORIAL HepG2 Assay for human Liver X Receptor (LXR), DR4 submotif (AID 2282929); settings: HepG2 Attagene DR4 cis-reporter, mRNA transcription; actives raise or lower the signal
Method in brief: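 DR4 cis-reporter in HepG2, 24 h exposure. Detection: RT-PCR, 6-FAM labelling, CE fragment analysis. Endpoint fitted bidirectionally, DMSO = baseline.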

[6] = biological target: Aryl hydrocarbon receptor (Homo sapiens) (UniProt P35869); assay: ATG_Ahr_CIS: Attagene CIS-FACTORIAL HepG2 Assay for human Aryl Hydrocarbon Receptor (Ahr) (AID 2282930); settings: HepG2 AhR cis-factorial reporter transcription; actives raise or lower the signal
Method in brief: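 Endogenous factor activity is tracked through cis-promoter reporter units transfected into HepG2 cells. Transcript levels at 24 h are read by fluorescent RT-PCR and capillary electrophoresis, with activity in either direction scored relative to DMSO.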

[7] = ATG_AP_1_CIS: Attagene CIS-FACTORIAL HepG2 Assay for human Activator Protein 1 (AP-1) (AID 2282931); settings: HepG2 Attagene cis-factorial AP-1 reporter mRNA; actives raise or lower the signal
Method in brief: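 Cis-regulated reporter units transiently expressed in HepG2 report endogenous transcription-factor activity. Signal: reporter mRNA at 24 h, via RT-PCR and fluorescent capillary electrophoresis. Endpoint derived by bidirectional fitting, DMSO as negative control.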

[8] = ATG_AP_2_CIS: Attagene CIS-FACTORIAL HepG2 Assay for human Activator Protein 2 (AP-2) (AID 2282932); settings: HepG2 AP-2 cis-reporter, Attagene transcription factor profiling; actives raise or lower the signal
Method in brief: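 Read-out: fluorescent reporter mRNA via RT-PCR and capillary electrophoresis, 24 h post-dose in transiently transfected HepG2. Endogenous factors drive cis-promoter reporters; gain or loss of signal fitted bidirectionally against DMSO.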

[9] = ATG_BRE_CIS: Attagene CIS-FACTORIAL HepG2 Assay for human Bone Morphogenetic Protein (BMP) Response Element (BRE) (AID 2282933); settings: HepG2 BMP response element reporter, Attagene transcription factor profiling; actives raise or lower the signal
Method in brief: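 HepG2 cells transiently transfected with multiplexed cis-element reporter units were dosed with chemical for 24 h. Reporter mRNA was measured by RT-PCR with fluorescent labelling, HpaI digestion and capillary electrophoresis; bidirectional fitting relative to DMSO.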

[10] = biological target: Transcription factor E2F1 (Homo sapiens) (UniProt Q01094); assay: ATG_E2F_CIS: Attagene CIS-FACTORIAL HepG2 Assay for human E2F Transcription Factor 1 (AID 2282935); settings: HepG2 Attagene cis-reporter, E2F reporter RNA transcripts; actives raise or lower the signal
Method in brief: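 Transient MRTU transfection of HepG2; 24 h compound exposure; RNA → oligo(dT) RT → PCR → FAM label → HpaI cut → CE fluorescence. Gain/loss of signal fit against DMSO.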

[11] = ATG_E_Box_CIS: Attagene CIS-FACTORIAL HepG2 Assay for human Enhancer Box (E-box) (AID 2282936); settings: HepG2 E-box cis-reporter transcription, actives raise or lower the signal
Method in brief: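 Transiently transfected HepG2, endogenous TF-driven reporters, 24 h dosing. Readout: RT-PCR plus capillary electrophoresis of fluorescent reporter fragments. Gain or loss of signal fitted bidirectionally against DMSO baseline.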

[12] = ATG_M_61_CIS: Attagene CIS-FACTORIAL HepG2 Assay for M61 Transcription Factor (Internal Marker) (AID 2282937); settings: HepG2 Attagene CIS-FACTORIAL M61 internal marker reporter; actives raise or lower the signal
Method in brief: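 Background-control endpoint: HepG2 cells with cis-regulated reporter constructs, 24 h exposure, reporter mRNA detected via fluorescent primer extension and capillary electrophoresis; values from bidirectional fitting with DMSO baseline.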

[13] = ATG_EGR_CIS: Attagene CIS-FACTORIAL HepG2 Assay for human Early Growth Response 1 (EGR1) (AID 2282938); settings: HepG2 Attagene CIS-FACTORIAL EGR reporter mRNA; actives raise or lower the signal
Method in brief: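 Endpoint derived by bidirectional fitting versus DMSO vehicle. Method: cis-promoter reporter units transfected into HepG2, 24 h dosing, RNA isolation, RT-PCR with 6-FAM primer extension and HpaI digestion, then capillary electrophoresis fluorescence detection.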

[14] = ATG_M_19_CIS: Attagene CIS-FACTORIAL HepG2 Assay for M19 Transcription Factor (Internal Marker) (AID 2282939); settings: HepG2 Attagene CIS-FACTORIAL M19 internal marker reporter; actives raise or lower the signal
Method in brief: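 HepG2 cells transiently transfected with cis-regulated multiple reporter transcription units were dosed for 24 h; reporter mRNA was quantified by RT-PCR, 6-FAM primer-extension labelling, HpaI digestion and capillary electrophoresis, with bidirectional fitting against DMSO baseline.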

[15] = ATG_ERE_CIS: Attagene CIS-FACTORIAL HepG2 Assay for Estrogen Response Element (ERE) (AID 2282940); settings: HepG2 ERE cis-reporter, Attagene RNA transcript; actives raise or lower the signal
Method in brief: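 HepG2 cells transiently transfected with cis-promoter-driven multiplexed reporter transcription units report endogenous TF activity. After 24 h compound exposure, reporter mRNA is quantified by RT-PCR with capillary electrophoresis fluorescence; bidirectional fitting versus DMSO baseline.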

[16] = ATG_Ets_CIS: Attagene CIS-FACTORIAL HepG2 Assay for human Erythroblast Transformation Specific (ETS) (AID 2282941); settings: HepG2 ETS cis-reporter transcription, actives raise or lower the signal
Method in brief: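 Cis-regulated reporter mRNA induction in HepG2 (transient transfection), 24 h exposure, RT-PCR plus capillary electrophoresis detection; DMSO serves as negative control and baseline.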

[17] = biological target: Hepatocyte nuclear factor 3-beta (Homo sapiens) (UniProt Q9Y261); assay: ATG_FoxA2_CIS: Attagene CIS-FACTORIAL HepG2 Assay for human Forkhead box A2 (FOXA2) (AID 2282942); settings: HepG2 cis-reporter transcription factor activity, 24 h; actives raise or lower the signal
Method in brief: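 Measured: reporter mRNA induction or loss in HepG2 transiently carrying multiple cis-regulated reporter units, 24 h after dosing. Quantified by RT-PCR plus capillary electrophoresis, normalised to DMSO.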

[18] = ATG_FoxO_CIS: Attagene CIS-FACTORIAL HepG2 Assay for human Forkhead box O (FoxO) (AID 2282943); settings: HepG2 Attagene cis-reporter, FoxO element, mRNA; actives raise or lower the signal
Method in brief: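 Transfected HepG2 reporter cells exposed to test chemical for 24 h; reporter RNA measured by reverse transcription, PCR and fluorescent capillary electrophoresis; curves fitted for increases and decreases against DMSO.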

[19] = ATG_GATA_CIS: Attagene CIS-FACTORIAL HepG2 Assay for human GATA Binding Protein (AID 2282944); settings: HepG2 GATA cis-element reporter, Attagene multiplex mRNA; actives raise or lower the signal
Method in brief: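 HepG2 cells transiently transfected with multiplexed cis-element reporter units reflecting endogenous transcription factor activity; reporter mRNA measured after 24 h dosing by RT-PCR, 6-FAM labeling, HpaI digestion and capillary electrophoresis. Bidirectional fitting versus DMSO baseline.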

[20] = biological target: Retinoic acid receptor alpha (Homo sapiens) (UniProt P10276); assay: ATG_DR5_RAR_CIS: Attagene CIS-FACTORIAL HepG2 Assay for human Retinoic Acid Receptor Alpha (RARE), DR5 submotif (AID 2282934); settings: HepG2 Attagene cis-factorial RARE DR5 reporter, mRNA; actives raise or lower the signal;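 as to AC50: reporter responds to endogenous RAR alpha beta and gamma in HepG2 not RARA alone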
Method in brief: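 After 24 h of chemical exposure, transiently transfected HepG2 cells were lysed for total RNA; the DR5-regulated reporter transcript was quantified via RT-PCR and capillary electrophoresis, with activity fitted bidirectionally against DMSO.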

CCAAT/enhancer-binding protein beta (Homo sapiens), sequence (P17676 whole entry, looked up): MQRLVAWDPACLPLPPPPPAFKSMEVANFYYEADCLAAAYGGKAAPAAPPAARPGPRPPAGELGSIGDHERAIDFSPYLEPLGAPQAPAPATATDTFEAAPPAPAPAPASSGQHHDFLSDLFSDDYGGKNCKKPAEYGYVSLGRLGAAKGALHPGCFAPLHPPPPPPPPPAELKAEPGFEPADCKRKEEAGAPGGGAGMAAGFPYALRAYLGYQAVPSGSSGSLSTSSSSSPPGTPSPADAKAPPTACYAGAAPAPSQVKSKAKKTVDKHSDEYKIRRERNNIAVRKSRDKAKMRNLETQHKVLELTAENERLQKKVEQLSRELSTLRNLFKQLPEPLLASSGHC
Hepatocyte nuclear factor 3-beta (Homo sapiens), sequence (Q9Y261 whole entry, looked up): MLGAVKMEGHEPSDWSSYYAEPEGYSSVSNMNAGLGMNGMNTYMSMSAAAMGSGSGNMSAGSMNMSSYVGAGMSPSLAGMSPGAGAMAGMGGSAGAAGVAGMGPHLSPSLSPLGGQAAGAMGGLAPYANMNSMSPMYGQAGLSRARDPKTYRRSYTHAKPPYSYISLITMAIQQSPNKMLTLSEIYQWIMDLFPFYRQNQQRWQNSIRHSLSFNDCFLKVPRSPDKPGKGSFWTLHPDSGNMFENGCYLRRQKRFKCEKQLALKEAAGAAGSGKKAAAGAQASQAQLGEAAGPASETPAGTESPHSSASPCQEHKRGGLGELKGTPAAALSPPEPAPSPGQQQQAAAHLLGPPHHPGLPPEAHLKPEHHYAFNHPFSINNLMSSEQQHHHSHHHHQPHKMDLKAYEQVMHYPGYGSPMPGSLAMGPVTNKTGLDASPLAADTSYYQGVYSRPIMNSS
Retinoic acid receptor alpha (Homo sapiens), sequence (P10276 whole entry, looked up): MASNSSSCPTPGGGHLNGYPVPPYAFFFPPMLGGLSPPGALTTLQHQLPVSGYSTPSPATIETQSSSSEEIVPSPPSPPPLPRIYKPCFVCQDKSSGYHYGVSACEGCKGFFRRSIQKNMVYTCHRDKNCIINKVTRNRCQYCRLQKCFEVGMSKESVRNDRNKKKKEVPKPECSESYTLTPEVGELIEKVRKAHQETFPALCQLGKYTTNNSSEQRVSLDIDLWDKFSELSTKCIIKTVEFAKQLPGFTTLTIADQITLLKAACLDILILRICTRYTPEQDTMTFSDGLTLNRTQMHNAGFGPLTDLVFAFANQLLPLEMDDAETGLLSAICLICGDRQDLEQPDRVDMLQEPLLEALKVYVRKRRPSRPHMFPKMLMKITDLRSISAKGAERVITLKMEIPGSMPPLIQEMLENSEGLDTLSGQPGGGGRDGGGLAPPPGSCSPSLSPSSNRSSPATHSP
Transcription factor E2F1 (Homo sapiens), sequence (Q01094 whole entry, looked up): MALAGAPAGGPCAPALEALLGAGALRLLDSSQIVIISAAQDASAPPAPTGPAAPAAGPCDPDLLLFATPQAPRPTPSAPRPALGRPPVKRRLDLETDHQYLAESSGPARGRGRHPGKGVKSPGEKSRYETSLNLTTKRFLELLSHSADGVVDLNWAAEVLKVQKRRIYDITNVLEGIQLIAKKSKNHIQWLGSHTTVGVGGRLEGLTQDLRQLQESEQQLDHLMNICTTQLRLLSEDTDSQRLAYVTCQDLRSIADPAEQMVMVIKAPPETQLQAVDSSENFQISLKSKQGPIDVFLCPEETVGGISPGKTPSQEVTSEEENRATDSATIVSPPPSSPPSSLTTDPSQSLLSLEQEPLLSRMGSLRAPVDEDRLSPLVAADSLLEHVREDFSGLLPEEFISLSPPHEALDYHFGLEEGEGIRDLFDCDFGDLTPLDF
Aryl hydrocarbon receptor (Homo sapiens), sequence (P35869 whole entry, looked up): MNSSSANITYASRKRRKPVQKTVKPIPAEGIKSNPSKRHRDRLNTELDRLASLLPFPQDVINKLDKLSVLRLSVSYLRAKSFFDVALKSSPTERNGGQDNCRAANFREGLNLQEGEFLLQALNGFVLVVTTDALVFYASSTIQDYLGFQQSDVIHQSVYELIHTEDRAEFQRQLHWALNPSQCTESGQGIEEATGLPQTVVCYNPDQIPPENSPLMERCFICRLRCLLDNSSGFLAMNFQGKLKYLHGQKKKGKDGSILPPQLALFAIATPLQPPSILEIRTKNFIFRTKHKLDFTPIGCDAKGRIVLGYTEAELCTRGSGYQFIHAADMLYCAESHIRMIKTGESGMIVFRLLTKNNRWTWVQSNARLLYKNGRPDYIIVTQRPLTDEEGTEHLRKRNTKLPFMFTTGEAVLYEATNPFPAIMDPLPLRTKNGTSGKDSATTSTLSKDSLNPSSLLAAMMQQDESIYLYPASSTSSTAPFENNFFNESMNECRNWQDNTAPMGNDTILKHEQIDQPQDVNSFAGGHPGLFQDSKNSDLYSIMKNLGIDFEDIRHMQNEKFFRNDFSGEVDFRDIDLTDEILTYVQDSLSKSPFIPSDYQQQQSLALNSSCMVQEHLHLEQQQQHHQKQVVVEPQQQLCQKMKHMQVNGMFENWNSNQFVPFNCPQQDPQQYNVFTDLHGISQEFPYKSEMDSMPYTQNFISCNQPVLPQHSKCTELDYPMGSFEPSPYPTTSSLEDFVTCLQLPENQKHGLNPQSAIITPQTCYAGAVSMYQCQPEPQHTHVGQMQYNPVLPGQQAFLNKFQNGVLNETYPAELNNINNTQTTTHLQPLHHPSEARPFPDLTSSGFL

CC1=CCC2C(=O)OC(=O)C2C1 (centres undefined)
outcome [1]: inactive
outcome [2]: inactive
outcome [3]: inactive
outcome [4]: inactive
outcome [5]: inactive
AC50 [6]: 65 µM (active)
outcome [7]: inactive
outcome [8]: inactive
outcome [9]: inactive
outcome [10]: inactive
outcome [11]: inactive
outcome [12]: inactive
outcome [13]: inactive
outcome [14]: inactive
outcome [15]: inactive
outcome [16]: inactive
outcome [17]: inactive
outcome [18]: inactive
outcome [19]: inactive

O=C=NCc1cccc(CN=C=O)c1
outcome [1]: inactive
outcome [2]: inactive
outcome [3]: inactive
outcome [4]: inactive
outcome [5]: inactive
outcome [6]: inactive
outcome [7]: inactive
outcome [8]: inactive
outcome [9]: inactive
outcome [10]: inactive
outcome [11]: inactive
outcome [12]: inactive
outcome [13]: inactive
outcome [14]: inactive
outcome [15]: inactive
outcome [16]: inactive
outcome [17]: inactive
outcome [18]: inactive
outcome [19]: inactive

CCOCN(C(=O)CS(=O)(=O)O)c1c(C)cccc1CC
outcome [1]: inactive
outcome [2]: inactive
outcome [3]: inactive
outcome [4]: inactive
outcome [5]: inactive
outcome [6]: inactive
outcome [7]: inactive
outcome [8]: inactive
outcome [9]: inactive
outcome [10]: inactive
outcome [11]: inactive
outcome [12]: inactive
outcome [13]: inactive
outcome [14]: inactive
outcome [15]: inactive
outcome [16]: inactive
outcome [17]: inactive
outcome [18]: inactive
outcome [19]: inactive

CN(C)C(C)(C)CO
AC50 [1]: 50 µM (active)
outcome [2]: inactive
outcome [4]: inactive
outcome [5]: inactive
outcome [6]: inactive
outcome [8]: inactive
outcome [9]: inactive
outcome [10]: inactive
outcome [11]: inactive
outcome [12]: inactive
outcome [13]: inactive
outcome [14]: inactive
outcome [15]: inactive
outcome [16]: inactive
outcome [17]: inactive
outcome [18]: inactive
outcome [19]: inactive

Oc1ccc(C2(c3ccc(O)c(C4CCCCC4)c3)CCCCC2)cc1C1CCCCC1
outcome [2]: inactive
outcome [3]: inactive
AC50 [4]: 8.9 µM (active)
AC50 [5]: 2.73 µM (active)
outcome [6]: inactive
AC50 [7]: 33.4 µM (active)
outcome [8]: inactive
outcome [9]: inactive
AC50 [20]: 8.25 µM (active)
outcome [10]: inactive
outcome [11]: inactive
outcome [12]: inactive
AC50 [13]: 8.92 µM (active)
AC50 [14]: 8.87 µM (active)
outcome [15]: inactive
AC50 [16]: 16.5 µM (active)
AC50 [17]: 60.1 µM (active)
outcome [18]: inactive
AC50 [19]: 8.81 µM (active)

NC(=O)C(F)(F)C(F)(F)C(F)(F)C(F)(F)C(F)(F)C(F)(F)C(F)(F)F
outcome [1]: inactive
outcome [2]: inactive
outcome [3]: inactive
outcome [4]: inactive
outcome [5]: inactive
outcome [6]: inactive
outcome [8]: inactive
outcome [20]: inactive
outcome [10]: inactive
outcome [11]: inactive
outcome [12]: inactive
outcome [13]: inactive
outcome [14]: inactive
AC50 [15]: 16 µM (active)
outcome [16]: inactive
outcome [17]: inactive
outcome [18]: inactive
outcome [19]: inactive

CCOC(=O)C1CC(=O)C(=C(O)C2CC2)C(=O)C1 (centres undefined)
outcome [1]: inactive
outcome [2]: inactive
outcome [4]: inactive
outcome [5]: inactive
outcome [6]: inactive
outcome [7]: inactive
outcome [8]: inactive
outcome [9]: inactive
outcome [20]: inactive
outcome [10]: inactive
outcome [11]: inactive
outcome [12]: inactive
outcome [13]: inactive
outcome [14]: inactive
outcome [15]: inactive
outcome [16]: inactive
outcome [18]: inactive
outcome [19]: inactive
